Read-out in assay [1]: Collagen III, COL3A1 (gene 1281)
The experiment in a line: BSK_MyoF_CollagenIII: BioMAP Diversity Plus: MyoF Assay for Collagen III Biomarker Activity (AID 2284239). Particulars: primary human lung fibroblasts. The gist of the method:
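Lung fibroblast culture; 24 h compound exposure; collagen III by ELISA; gain-of-signal fit vs DMSO baseline.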

Read-out in assay [2]: Interleukin 17F (IL17F), IL17F (gene 112744)
Description: BSK_BT_xIL17F: BioMAP Diversity Plus: BT Assay for Interleukin 17F (IL17F) Biomarker Activity (AID 2284243). Particulars: primary human B cells with PBMC. The gist of the method: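 Secreted IL-17F, read on LumineX xMAP beads, was taken as the endpoint. Cultures combined human B cells and peripheral blood mononuclear cells, sampled 24 hours after dosing, with DMSO serving as negative control.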

Read-out in assay [3]: Actin alpha 1 (ACTA1), ACTA1 (gene 58)
The experiment in a line: BSK_MyoF_ACTA1: BioMAP Diversity Plus: MyoF Assay for Actin alpha 1 (ACTA1) Biomarker Activity (AID 2284244). Particulars: primary human lung fibroblasts. The gist of the method: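 alpha-SMA levels read by ELISA against DMSO baseline, 24 h post-dose, in primary human lung fibroblasts. Parallel cultures stained with 0.1% SRB after 10% TCA fixation (560 nm) to flag overt cytotoxicity.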

Read-out in assay [4]: Interleukin 2 (IL2), IL2 (gene 3558)
Description: BSK_BT_xIL2: BioMAP Diversity Plus: BT Assay for Interleukin 2 (IL2) Biomarker Activity (AID 2284245). Particulars: primary human B cells with PBMC. Put shortly:
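Secreted IL-2 was read by Luminex xMAP from B cells co-cultured with PBMC (human primary) 24 h post-dosing; activity was analysed as gain of signal relative to DMSO vehicle.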

Read-out in assay [5]: Basic fibroblast growth factor (bFGF), FGF2 (gene 2247)
Description: BSK_MyoF_bFGF: BioMAP Diversity Plus: MyoF Assay for Basic fibroblast growth factor (bFGF) Biomarker Activity (AID 2284246). The note with it: primary human lung fibroblasts. Put shortly:
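bFGF was measured by ELISA in primary human lung fibroblasts 24 h after chemical addition. Signal was analysed as positive-direction change relative to DMSO baseline.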

Read-out in assay [6]: Collagen IV, COL4A1 (gene 1282)
Description: BSK_MyoF_CollagenIV: BioMAP Diversity Plus: MyoF Assay for Collagen IV Biomarker Activity (AID 2284247). The note with it: primary human lung fibroblasts. The gist of the method: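 Collagen IV quantified by ELISA in human lung fibroblast cultures 24 h after chemical treatment, with DMSO as baseline. Parallel SRB staining (0.1% SRB after TCA fixation, 560 nm) flags overt cytotoxicity.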

Assay [7] in a line: CCTE_Mundy_HCI_hNP1_Casp3_7: CCTE's Caspase-Glo 3/7 Assay in human neuroprogenitor cells for Apoptosis, Mundy Lab (AID 2284240). The gist of the method: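 Apoptosis is scored by activated caspase-3/7 luminescence in WA09-derived neural progenitor cells, measured 26.5 h after chemical dosing. Values represent gain of signal relative to DMSO vehicle.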
Assay [8] in a line: CCTE_Mundy_HCI_hNP1_CellTiter: CCTE's Cell Titer-Glo 2 Assay in human neuroprogenitor cells for Viability, Mundy Lab (AID 2284241; active = hit-call score of the fitted dose curve at least 0.9, where 1 is the maximum). Put shortly:
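Human neural progenitor cells (hNP1, WA09-derived) were plated on poly-L-ornithine/laminin and grown 40 to 44 hours at 37 °C, 5% CO2 before chemical addition. Twenty-four hours later, ATP was measured by CellTiter-Glo luminescence; loss of signal versus DMSO indicates reduced viability.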
On the technique in general: In ATP-based viability assays light output follows the ATP content of the culture.

Read-out in assay [9]: Monokine induced gamma interferon (MIG), CXCL9 (gene 4283)
Description: BSK_KF3CT_MIG: BioMAP Diversity Plus: KF3CT Assay for Monokine induced gamma interferon (MIG) Biomarker Activity (AID 2284248). The note with it: primary human keratinocytes with fibroblasts. The gist of the method: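 ELISA read-out of MIG after 24 h chemical exposure of human skin primary co-culture (keratinocytes, foreskin fibroblasts). Gain of signal relative to DMSO negative control was analysed.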

Read-out in assay [10]: Interferon-inducible T-cell alpha chemoattractant (ITAC), CXCL11 (gene 6373)
Description: BSK_hDFCGF_ITAC: BioMAP Diversity Plus: hDFCGF Assay for Interferon-inducible T-cell alpha chemoattractant (ITAC) Biomarker Activity (AID 2284251). Particulars: primary human foreskin fibroblasts. The gist of the method: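 I-TAC levels were read by ELISA on human dermal foreskin fibroblast primary cultures 24 h after dosing, analysed against DMSO in the positive direction. Cytotoxicity was assessed alongside by sulforhodamine B total-protein staining.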

Read-out in assay [11]: Plasminogen activator inhibitor-1 (PAI1), SERPINE1 (gene 5054)
Description: BSK_KF3CT_PAI1: BioMAP Diversity Plus: KF3CT Assay for Plasminogen activator inhibitor-1 (PAI1) Biomarker Activity (AID 2284252). The note with it: primary human keratinocytes with fibroblasts. Put shortly: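 PAI-1 levels quantified by ELISA after 24 h compound exposure of primary human skin keratinocytes co-cultured with fibroblasts. Activity is the gain relative to DMSO; cytotoxicity tracked in parallel cultures via SRB staining.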

Read-out in assay [12]: Monocyte Chemoattractant Protein-1 (MCP1), CCL2 (gene 6347)
Description: BSK_IMphg_MCP1: BioMAP Diversity Plus: IMphg Assay for Monocyte Chemoattractant Protein-1 (MCP1) Biomarker Activity (AID 2284253). The note with it: primary human endothelial cells with macrophages. The gist of the method:
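ELISA readout of MCP-1 at 24 hours in IMphg co-cultures of venular endothelial cells and macrophages, normalised to DMSO; parallel cultures stained with sulforhodamine B for overt cytotoxicity.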

Read-out in assay [13]: Interleukin-8 (IL8), CXCL8 (gene 3576)
Description: BSK_KF3CT_IL8: BioMAP Diversity Plus: KF3CT Assay for Interleukin-8 (IL8) Biomarker Activity (AID 2284254). Particulars: primary human keratinocytes with fibroblasts. Put shortly:
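IL-8 read-out: ELISA, 24 h post-dose, human skin primary co-culture (keratinocytes + foreskin fibroblasts). DMSO = baseline; positive-direction fit.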

Read-out in assay [14]: Vascular cell adhesion molecule 1 (VCAM1), VCAM1 (gene 7412)
Description: BSK_BF4T_VCAM1: BioMAP Diversity Plus: BF4T Assay for Vascular cell adhesion molecule 1 (VCAM1) Biomarker Activity (AID 2284249). The note with it: primary human bronchial epithelial cells with fibroblasts. The gist of the method: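 Cell-surface VCAM-1 quantified by ELISA after 24 h chemical exposure of human bronchial epithelial/dermal fibroblast co-cultures, with SRB staining in parallel wells for cytotoxicity; DMSO baseline, positive-direction fitting.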

Read-out in assay [15]: Collagen I, COL1A1 (gene 1277)
Description: BSK_hDFCGF_CollagenI: BioMAP Diversity Plus: hDFCGF Assay for Collagen I Biomarker Activity (AID 2284250). The note with it: primary human foreskin fibroblasts. The gist of the method:
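Collagen I quantified by ELISA 24 h after chemical dosing of human dermal fibroblast primary cells, with parallel SRB staining (0.1%, TCA-fixed, 560 nm) for overt cytotoxicity.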

Several values for one entry are separate records, joined by “and”; a condition that tells them apart may be missing. Equal values may be shown once. Inconclusive results are not listed. A structure can be active in one record and inactive in another. Activity calls are given as the source filed them. Rule for the calls, unless noted: active = hit-call score of the fitted dose curve at least 0.9, where 1 is the maximum; inactive = score below 0.9.

For `C=CC/C=C/C/C=C/C/C=C/C`, the outcome in assay [1], in [2], in [3], in assay [4], in [5] and in assay [6] was inactive.
For `OCC(F)(F)C(F)(F)C(F)(F)F`, the outcome in assay [1], in assay [7], in [8], in assay [2], in assay [3] and in assay [4] was inactive. Moreover, the outcome in assay [5], in assay [6], in assay [9], in assay [10], in assay [11] and in [12] was inactive. In addition, the outcome in assay [13] was inactive.
On to `C=CC(=O)OCC(F)(F)C(F)(F)C(F)(F)C(F)(F)C(F)(F)C(F)(F)C(F)(F)F`, for which the result in [1], in assay [3], in assay [4], in [5], in assay [6] and in assay [9] was inactive. Moreover, the outcome in [10], in assay [11], in assay [12] and in assay [13] was inactive. For the same molecule, the AC50 (in general, the midpoint of the concentration-response curve, whichever way the signal moves) in [2] was 6.72 µM (active) and 18.4 µM (active).
`O=C(O)C(F)(F)C(F)(F)C(F)(F)C(F)(F)C(F)(F)C(F)(F)C(F)(F)C(F)(F)C(F)(F)C(F)(F)C(F)(F)C(F)(F)F`: the outcome in assay [1], in assay [2], in assay [3], in [4], in assay [5] and in assay [6] was inactive. The outcome in assay [9], in assay [10], in assay [11], in assay [12] and in [13] was inactive. Also, the AC50 in [3] was 786 nM (active); in [9], 20.5 µM (active); in [10], 3.49 µM (active).
Turning to `FC(F)(F)C(F)(F)C(F)(F)C(F)(F)C(F)(F)C(F)(F)C(F)(F)Br`, the outcome in assay [1], in assay [2], in [3], in assay [4], in [5] and in [6] was inactive. For the same molecule, the result in assay [9], in [10], in assay [11], in assay [12] and in assay [13] was inactive.
As to `OCC(F)(F)C(F)(F)C(F)(F)C(F)(F)C(F)(F)C(F)(F)F`, the outcome in assay [1], in assay [3], in [4], in assay [5], in assay [6] and in [9] was inactive. Also, the outcome in [14], in assay [10], in assay [11], in assay [12] and in assay [13] was inactive. For the same molecule, the AC50 is 43.8 µM (active) and 40.2 µM (active) in assay [2]; 49.4 µM (active) in assay [10].
Consider `CC(=O)Nc1ccc(N=Nc2cc(C)ccc2O)cc1`, for which the result in assay [1], in assay [2], in assay [3], in assay [4] and in assay [5] was inactive. For the same molecule, the AC50 in [6] was 10.6 µM (active).
With `FC(F)(I)C(F)(F)C(F)(F)C(F)(F)I`, the AC50 is 53.1 µM (active) and 54.9 µM (active) and 54.2 µM (active) in assay [1]; 30 µM (active) and 47.7 µM (active) and 43.1 µM (active) in assay [2]; 48.6 µM (active) and 49 µM (active) and 34.3 µM (active) in assay [3]; 54.7 µM (active) and 47.8 µM (active) and 43.6 µM (active) in assay [4]; 51.4 µM (active) and 45.9 µM (active) in [5]; 50.6 µM (active) and 50.7 µM (active) and 51.6 µM (active) in assay [6]. Also, the AC50 in assay [9] was 58.1 µM (active) and 47.2 µM (active) and 51.6 µM (active); in [10], 29.2 µM (active) and 46.2 µM (active) and 52 µM (active); in assay [11], 52.5 µM (active) and 47 µM (active) and 54.9 µM (active); in [13], 45.8 µM (active) and 47.4 µM (active). Moreover, the outcome in assay [15], in [12] and in [13] was inactive.

(Values after PubChem BioAssay (EPA / NIEHS).)
